# Laboratory results published in ChEMBL document CHEMBL4513216, “Probing the Open Global Health Chemical Diversity Library for Multistage-Active Starting Points for Next-Generation Antimalarials” (ACS Infect Dis, 2020).
# Out of some 68,000 compounds screened, about 2,700 (4%) showed an effect of 50% or more. The entries come from a sample that favours strong results as a whole.
# Tested on: Plasmodium berghei
# Experiment: Screen against P. berghei liver stage (PbLuc), transformed with Luciferase, at 2uM
# Assay type: functional, HepG2
# Settings: tested at 2 uM
row,SMILES,INHIBITION
1,O=c1nc(SCc2cccnc2)c2c(n1CCO)CCCC2,13.46%
2,CC(NC(=O)Cn1cccn1)c1cccnc1 (configuration not stated),42.58%
3,CCNC(=O)NC(=O)CN1CCOC(c2ccc(Br)cc2)C1 (configuration not stated),59.94%
4,CN1CCN(C(=O)c2n[nH]c3c2CN(C2CCOCC2)CC3)CC1,36.44%
5,Cn1cccc1CN1CCC2(CC1)CN(c1ncccn1)CCO2,-8.63%
6,COc1ccc(CN(Cc2cc(C)no2)C2CC2)cc1,-16.88%
7,O=C(C1CC=CC1)N1C[C@@H]2CN(Cc3ccsc3)CCO[C@@H]2C1,-10.92%
8,O=C(NCc1ccncc1)C1CN(c2nc3ccccc3s2)CCN1 (configuration not stated),11.67%
9,CS(=O)(=O)Cc1nc(CN2CC=C(c3ccccc3)CC2)cs1,-4.26%
10,CC(=O)c1cccc(OCC(=O)NS(=O)(=O)c2ccc(C)s2)c1,-36.13%
11,CN(C)C1CCN(C(=O)NCc2ccccc2Cn2cncn2)CC1,9.05%
12,CS(=O)(=O)CCC(=O)N(CCc1cccc(F)c1)C1CC1,29.22%
13,CC(=O)N1CCCC2(CCN(c3nncs3)C2)C1 (configuration not stated),19.58%
14,Cn1cnnc1C1CCN(c2nc3ccccc3o2)CC1,53.81%
15,CCOc1cc2c(cc1CNC(Cc1cccs1)c1nccs1)OCO2 (configuration not stated),-52.9%
16,Cc1cc(NCCO)nc(-c2ccccc2O)n1,-4.81%
17,CCN1CCN(C(=O)CCc2c(C)noc2Cl)CC1,-61.5%
18,Cc1nc(CN(C)C2CCCN(c3cccnn3)C2)no1 (configuration not stated),51.21%
19,NC(=O)C(NC1CCN(CC2CCCCC2)CC1)c1ccc(F)cc1 (configuration not stated),65.76%
20,Cn1ccc(C(=O)NCc2ccc(N3CCOCC3)nc2)cc1=O,52.17%
21,CCOCCN1CCN(Cc2cccc(C(=O)N(C)C)c2)CC1CC (configuration not stated),50.05%
22,COCC1c2nnn(CC3CC3)c2CCN1C(=O)c1cnccn1 (configuration not stated),1.92%
23,O=C(c1cccnc1)N1CCC2(CC1)CN(c1ccccn1)CCO2,-1.81%
24,Cn1cc(CN2C[C@@H]3COC[C@]3(CNC(=O)c3ccco3)C2)cn1,67.67%
25,CN(C)c1ncc(-c2ccncc2)c(CCNC(=O)C2CC2)n1,-33.32%
26,O=C(c1cnc(-c2cccs2)s1)N1CCCN2CCCC2C1 (configuration not stated),-38.96%

row,SMILES,INHIBITION
1,Cc1ccc(C(=O)NC2CCCN(S(C)(=O)=O)C2)c(=O)[nH]1 (configuration not stated),-34.79%
2,CC(C)N1[C@H](CN2CCCC2)C[C@@H]2CN(Cc3ccoc3)CC[C@@H]21,1.92%
3,CCn1c(CN2CCCC2)nnc1C1CCN(Cc2ccncc2)CC1,54.41%
4,CCN1CCC2(C=C(C(=O)NC3CC3)c3ccccc32)CC1,57.95%
5,Cc1cnccc1CN1C[C@@H](O)[C@H](Oc2cccc(F)c2)C1,8.5%
6,CC(C)N1C(=O)CN(CCCO)CC1(C)C,-4.81%
7,CN(Cc1ccco1)Cc1cnc2n1CCN(c1ccccn1)CC2,-18.6%
8,COCCC1COC2(CCN(C(=O)c3ccccc3)CC2)C1 (configuration not stated),-40.63%
9,Cc1cc(-c2cnc(NCc3ccc4c(c3)OCO4)nc2C(C)C)on1,-0.95%
10,O=C(CN1CCc2cncnc2C1)N1CCc2sccc2C1,-27.59%
11,CCCN1C[C@H](NC(=O)c2cc(C)no2)[C@@H](c2ccc(OC)cc2)C1,18.22%
12,COc1cc(C)c(C(C)NC(=O)Nc2nnc(C)s2)cc1OC (configuration not stated),39.48%
13,C[C@H](c1ccc(Cl)cc1)n1c(C2CC2)n[nH]c1=O,62.51%
14,CCc1cnc(CN(C(C)=O)C2CCN(CCc3cccs3)C2)o1 (configuration not stated),-9.66%
15,Cc1nc(CN(C)C2CCN(Cc3nc4ccccc4s3)C2)no1 (configuration not stated),-75.02%
16,Cc1ccc(CN2CCCC23Cc2ccccc2CNC3=O)cc1 (configuration not stated),-14.74%
17,CCc1nnc(Nc2cccc(C3CCN(C)CC3)n2)s1,7.64%
18,Cc1ccc(S(=O)(=O)N2CCC(Oc3ccccn3)CC2)c(C)c1,56.24%
19,CCOCC1CN(S(C)(=O)=O)Cc2cnn(C)c21 (configuration not stated),18.97%
20,CCOc1c(Br)cc(C2c3c(n[nH]c3C)N=C3COC(=O)C32)cc1OC (configuration not stated),-54.78%
21,CN(CCCNC(=O)CN1CCS(=O)(=O)CC1)c1ccccc1,-20.29%
22,Cc1ccc(C(=O)N2CCO[C@H]3[C@H](OCc4ccccn4)CC[C@@H]32)o1,30.96%
23,c1ccc2sc(CN3CCOC(Cn4cccn4)C3)nc2c1 (configuration not stated),-88.54%
24,CC(C)NC(=O)c1cc2c(c3ccccc3n2C)n1C(=O)N(C)C,9.21%
25,O=C(c1cccc(CNS(=O)(=O)c2ccc(F)cc2)c1)N1CCCC1,51.94%
26,N#Cc1ccsc1N1CCC(Sc2ccncc2)C1=O (configuration not stated),35.61%
